# Laboratory results: PubChem BioAssay AID488899 (Broad Institute, 2010)
# In all, about 330,000 compounds went through this assay and about 2,800 (0.85%) were called active. The full list was thinned out, with actives kept by preference. A number with no mark means an inactive call.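 How the source made its calls: active means mean inhibition across replicates of 60% or more, whatever share of single replicates reaches that level; inconclusive means some that reach 60%, reason not given; inactive means mean inhibition across replicates below 60%.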
# Assay: inhibitors of MITF-dependent TRPM1 promoter reporter, primary screen, cell-based, SK-MEL-5, single point, luciferase (AID 488899)
# Details: SK-MEL-5 TRPM1 promoter luciferase, 24 h; at 12.5 µM; active compounds read high
row,Structure (SMILES),inhibition
1,c1ccc2cc3c(NCCN4CCOCC4)ccnc3cc2c1,80.4% (active)
2,Cc1ccc(S(=O)(=O)CC(=O)Nc2nnc(C)s2)cc1,7.41%
3,CCCCCn1c(=O)c(C(=O)OCC)c(Cl)c2ccccc21,6.88%
4,O=C(CN1CCc2ccccc2C1)Nc1cccc(S(=O)(=O)N2CCOCC2)c1,4.73%
5,Cc1ccc(SCC(=O)NC(=O)NCc2ccco2)c(C)c1,9.21%
6,O=C(Nc1ccc(-c2csc(Nc3cccc(C(F)(F)F)c3)n2)cc1)c1cccc(C(F)(F)F)c1,-14.9%
7,CC(=O)c1ccc(S(=O)(=O)N2CCN(C(=O)/C=C/c3ccc4ccccc4n3)CC2)cc1,72.5% (active)
8,Cc1ccc(CN2CCN(c3ncccn3)CC2)c(C)c1,4.53%
9,CC(C)(C)CC(C)(C)NCC(O)COCCOc1ccc(Br)cc1 (centres undefined),85.9% (active)
10,CCN1/C(=C\c2ccc3ccccc3[n+]2CC)Sc2cc(C)ccc21,104% (active)
11,CC(=O)/C(=N\Nc1ccc(Cl)cc1Cl)Sc1cccc2cccnc12,65.6% (active)
12,CC(=O)Nc1ccccc1Sc1ccc2c3c(cccc13)C(=O)N(c1ccc(C)cc1)C2=O,65.2% (active)
13,COCCN1C(=O)C(=O)/C(=C(/O)c2ccc(S(=O)(=O)N3CCOCC3)cc2)C1c1ccc(OC)c(OC)c1 (centres undefined),2.98%
14,O=c1[nH]c2cccnc2n(CCNc2ncc(C(F)(F)F)cc2Cl)c1=O,-3.01%
15,COc1ccc(S(=O)(=O)N2CCCC2CNC(=O)C(=O)NC2CC2)cc1 (centres undefined),-5.39%
16,NN=C(NN=Cc1ccccc1)c1ccccc1,-40.6%
17,CN(C)Cc1c(C(=O)N/N=C/c2ccccc2OCc2ccc(F)cc2)nnn1-c1nonc1N,-15.2%
18,Cc1cc(C(=O)N/N=C/c2ccccn2)c2ccccc2n1,-2.21%
19,Cc1nn(Cc2ccc(Cl)cc2)c(Cl)c1/C=N/NC(=O)c1cccnc1,18.6%
20,O=C(COC(=O)c1cnccn1)Nc1ccc(Cl)cc1C(F)(F)F,8.53%
21,COC(=O)C1CCN(CC(N)=O)CC1,-7.19%
22,COCCN(Cc1cc2cc3c(cc2nc1Cl)OCO3)C(=O)c1cccc(C)c1,10%
23,COc1ccc2oc(N)nc2c1,7.49%

row,Structure (SMILES),inhibition
1,Cc1ccc(S(=O)(=O)C2C(=O)NC3(C)CC2c2ccccc2O3)cc1 (centres undefined),4.13%
2,O=[N+]([O-])c1ccccc1/C=C/CN1CCCC(CO)C1 (centres undefined),3.33%
3,O=C(NNC(=S)NCCCN1CCOCC1)c1ccncc1,-1.68%
4,COc1ccc(/C=C2\SC(=S)N(CCCC(=O)NC3CCCC3)C2=O)cc1OC,37.5%
5,CN(C)CCn1c2c(c(SCC(=O)Nc3ccccc3C(F)(F)F)nc1=O)CCCC2,1.54%
6,CCOc1ccc(N(C)S(=O)(=O)c2cnc[nH]2)cc1,6.77%
7,CC[C@H]1CN2CCc3cc(OC)c(OC)cc3[C@@H]2C[C@@H]1C[C@H]1NCCc2cc(OC)c(OC)cc21,85.1% (active)
8,C/C=N/N(c1ccccc1)c1ccccc1,2.93%
9,Cc1cc(C(=O)CCl)c(C)n1CC1COc2ccccc2O1 (centres undefined),51.2%
10,Cc1ccc(-n2c(O)c(C=Nc3ccc(S(=O)(=O)Nc4ncccn4)cc3)c3ccccc3c2=O)cc1C,7.63%
11,CC(=O)c1nc2ccccc2n1Cc1ccccc1,3.29%
12,CCC1SC(CC)C(=O)N(CC(=O)NC2CCCCC2)C1=O (centres undefined),13.1%
13,CN(CCc1ccccn1)C(=O)CCC1CCCN(Cc2ccccc2OC(F)F)C1 (centres undefined),-12.8%
14,NC(=O)C1CCN(C(=O)c2ccc(-c3ccccc3)cc2)CC1,-7.15%
15,CC(C)OCCCNC(=O)CN1C(=O)/C(=C/c2ccccc2F)Oc2ccccc21,8.17%
16,O=C(Nc1ccc(Br)cn1)C1CCN(S(=O)(=O)c2cccs2)CC1,20.1%
17,Nc1nc(SCC(=O)N2CCN(S(=O)(=O)c3ccc(Cl)cc3)CC2)n[nH]1,-2.96%
18,Cc1cc(C)c2nc3nc(C)cc(C)c3c(N)c2c1,69% (active)
19,COc1ccc(CCNc2cc(N3CCN(C(=O)c4ccccc4OC)CC3)ccc2[N+](=O)[O-])cc1OC,77.2% (active)
20,COc1ccc(CN2CCNC(=O)C2CC(=O)NCc2cn[nH]c2-c2ccccc2)c(F)c1 (centres undefined),-6.25%
21,CC(=O)N1CCc2ccc(N)cc21,6.31%
22,CCOc1ccc(-n2cnc3c(=O)[nH]c(N)nc32)cc1,-21.7%
23,O=S(=O)(NCCNS(=O)(=O)c1ccccc1)c1ccccc1,11.2%

row,Structure (SMILES),inhibition
1,CCN(CC)S(=O)(=O)c1ccc(N2CCCC2)c(NC(=O)c2ccc([N+](=O)[O-])o2)c1,88.5% (active)
2,Cc1c(N=Nc2ccc(N(C)C)cc2)c(=O)n(-c2ccccc2)n1C,-25.6%
3,Cc1ccc(-c2cn3cc([N+](=O)[O-])ccc3n2)cc1,48.1%
4,CCc1cc(-c2nnc(SCC(=O)NC3CC3)n2C)cs1,-9%
5,Nc1ccccc1SC(C[N+](=O)[O-])c1ccccc1 (centres undefined),75.5% (active)
6,COc1cccc(CNCCc2c[nH]c3ccccc23)c1OCc1ccccc1F,95.2% (active)
7,Cc1ccc(C(=O)/C=C/c2c(C)nn(-c3ccccc3)c2Cl)cc1,-34.6%
8,Cc1cccc(NC(=O)c2nc[nH]c2C(=O)NCC(=O)OCc2ccccc2)c1,-4.1%
9,Cc1c(C)n(Cc2ccc(Cl)cc2)c2ccc(C(=O)NCCCN3CCOCC3)cc12,1.78%
10,O=C1CC[C@@H]2CC3(C[C@@H]4CCN1[C@H]24)Nc1cc([N+](=O)[O-])ccc1NC3=NC1CCCCC1 (some centres undefined),-4.61%
11,CCN1CCN(C(=O)CSc2ccc(C)cc2)CC1,-21.2%
12,COc1cc2c(cc1OC)CN(C(=O)c1cc(S(=O)(=O)N3CCCCC3)ccc1Cl)CC2,10.9%
13,CC(C)(C)OC(=O)C[C@@H]1C/C=C\C[C@@H](CC(=O)N[C@H](CO)Cc2ccccc2)C(=O)NC[C@@H](c2ccccc2)OC1=O,1.12%
14,Cc1cc(NC(=O)CN2CCCC(C)C2)n(-c2nc3ccccc3s2)n1 (centres undefined),1.1%
15,COc1ccc(C(C[N+](=O)[O-])n2nc(C)cc2C)cc1 (centres undefined),27.2%
16,CN(C)/C=C(\C#N)C(=O)c1cccnc1Oc1ccc(F)cc1F,-3.39%
17,Cc1nc(N)nc(Cl)c1CCC1OCCO1,-7.11%
18,O=C(NCC(=O)N1CCCCCCC1)c1ccccc1Cl,-25.1%
19,CSc1nnc(NC(=O)c2nc(S(=O)(=O)Cc3ccc(C)cc3)ncc2Cl)s1,62.7% (active)
20,CSc1nc(-c2ccccc2)nc(C(Cl)Cl)n1,87.8% (active)
21,O=C1CC(c2ccccc2)C(c2ccccc2)=NN1 (centres undefined),5.8%
22,Cc1c(NC(=O)CSc2cccc3cccnc23)c(=O)n(-c2ccccc2)n1C,35.6%
23,CN(C)S(=O)(=O)Oc1ccccc1C(=O)Nc1ccccc1Cl,-7.26%

row,Structure (SMILES),inhibition
1,CCNC(=S)NCC,5.56%
2,CC(C)(C)n1nc2c(c1NC(=O)c1ccc(S(=O)(=O)N3CCCC3)cc1)CS(=O)C2 (centres undefined),-11.4%
3,Cc1ccc(C(=O)NC(=S)Nc2ccc3[nH]c(=O)[nH]c3c2)cc1C,3.06%
4,CC1CN(C(=O)CCC(=O)NCc2cccnc2)c2ccccc2O1 (centres undefined),-4.62%
5,COC(=O)COc1ccc2c(=O)c(Oc3ccccc3Br)coc2c1,-0.261%
6,CC1CCCCC1NC(=O)COC(=O)Cc1ccc(Cl)cc1 (centres undefined),6.02%
7,Cc1cc(C)nc(SCC(=O)N(C)C)n1,2.39%
8,CCOC(=O)c1c(C)nc(-c2ccccc2)nc1NC(=O)C(C)C,-26.2%
9,CCCCN(C(=O)c1ccc(OC(F)(F)F)cc1)c1c(N)n(CCC)c(=O)[nH]c1=O,-1.56%
10,Cc1c(Cl)c([N+](=O)[O-])nn1Cc1ccc(C(=O)N/N=C\c2cc(Cl)ccc2O)o1,65.8% (active)
11,O=c1[nH]c(NCCO)nnc1Cc1ccc(Cl)cc1,5.61%
12,CC(C)OC(=O)CN1CCN(c2ccc(Cl)cc2)CC1,-22.1%
13,CN(O)C(=S)c1ccccc1,82% (active)
14,CC1CN(C(=O)CCC(=O)NCCCN2CCC(Cc3ccccc3)CC2)c2cc(Cl)ccc2O1 (centres undefined),81.8% (active)
15,N/C(=N\S(=O)(=O)c1ccc(Cl)cc1)N1CCOCC1,1.47%
16,COc1ccccc1-n1nnnc1S(=O)(=O)Cc1ccc(Cl)cc1,73.6% (active)
17,O=C(NC1=CC(=O)c2ccccc2C1=O)c1ccccc1,94.4% (active)
18,CN(/N=C/c1ccccc1)C(=S)c1ccccc1,1.77%
19,CCOc1ccc(CN2CCNC(=O)C2CC(=O)NCCCC2CCCC2)cc1 (centres undefined),-18.3%
20,COc1ccc2c(c1)c(=Cc1ccc(N(C)C)cc1)c1cc(-c3ccccc3)[n+](C)n12,95.7% (active)
